# Screening data as filed in PubChem BioAssay.
# Shown is part of a subset that was picked to be rich in hits.
# ST2 IL33 inh: IL1RL1 inhibition. Q01638. AlphaLISA ST2-Fc/biotin-IL-33 interaction, 1 h. inhibition, % for hits at 17 µM. hit rate 2.3% among 78,000. AID 1259354; in the data active = inhibition above about 30%
# Target sequence (Q01638 whole entry, looked up): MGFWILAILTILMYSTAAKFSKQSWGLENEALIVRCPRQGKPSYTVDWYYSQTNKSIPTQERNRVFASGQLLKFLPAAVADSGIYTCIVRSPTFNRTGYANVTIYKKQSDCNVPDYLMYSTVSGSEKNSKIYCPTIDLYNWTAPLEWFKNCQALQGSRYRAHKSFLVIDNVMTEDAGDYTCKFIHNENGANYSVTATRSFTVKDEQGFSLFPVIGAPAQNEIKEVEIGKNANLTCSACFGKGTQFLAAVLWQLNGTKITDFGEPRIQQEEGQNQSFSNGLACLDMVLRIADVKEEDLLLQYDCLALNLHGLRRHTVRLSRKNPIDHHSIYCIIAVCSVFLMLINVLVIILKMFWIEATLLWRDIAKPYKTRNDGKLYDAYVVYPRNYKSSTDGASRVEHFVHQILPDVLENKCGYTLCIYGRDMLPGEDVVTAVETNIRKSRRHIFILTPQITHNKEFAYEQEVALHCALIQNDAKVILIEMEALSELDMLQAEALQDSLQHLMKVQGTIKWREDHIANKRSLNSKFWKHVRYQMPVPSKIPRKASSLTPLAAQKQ
# Starred values were filed as active, the others as inactive; i = inactive.
SMILES,ST2 IL33 inh
Cc1ccc(Cl)cc1-c1ccc(/C=C/[N+](=O)[O-])o1,51.0%*
CC(=O)Nc1ccc(N2CCOCC2)cc1,i
O=C1C2C(C(=O)N1c1ccc(F)cc1)N1CCCN1C2c1ccccc1 (stereo not drawn),i
COc1ccc(CN(C)Cc2ccccc2)cc1,i
CSc1ccc(C2Nc3cccc4cccc(c34)N2)cc1,31.0%*
CN1CC2=C(OC(N)=C(C#N)C2c2ccc(F)cc2)/C(=C/c2ccc(F)cc2)C1 (stereo not drawn),i
CCNC(=O)O[C@@H]1CO[C@H]2[C@@H]1OC[C@@H]2NC(=O)Nc1ccc(C(C)C)cc1,i
COc1ccc(C2=NN(C(=O)CCC(=O)O)C(c3ccc(Cl)cc3)C2)cc1 (stereo not drawn),i
COc1ccc(OC)c(N2C(=O)CC(N3CCN(c4ccc(F)cc4)CC3)C2=O)c1 (stereo not drawn),31.0%*
CCN(CC)CCCNC(=O)c1cnn2c(C)c(Cc3c(F)cccc3Cl)c(C)nc12,i
COc1cc(CCC(=O)O)ccc1O,i
CC1CN(Cc2nc3c(c(=O)[nH]c(=O)n3C)n2Cc2ccccc2Cl)CC(C)O1 (stereo not drawn),i
Cc1cccn2c(CC(=O)NC3CCC(n4cnnc4)CC3)cnc12 (stereo not drawn),i
O[C@@H]1C[C@@H](c2nc(-c3ccc(OC(F)(F)F)cc3)no2)N(Cc2ccccc2)C1,i
Cc1cccc(NC(=O)CC(=O)N(C)CCCN2CCCCCC2)c1C,i
COc1ccc(-c2cn(-c3cccc(Br)c3)c(=O)[nH]2)cc1,i
O=S(=O)(Nc1ccc(Cl)cc1)c1ccc(F)cc1,i
Nc1cc(N)nc(SCCOc2ccc(Cl)cc2)n1,i
CCOc1ccc(NC(=O)CSc2ncnc3nc(N(C)C)sc23)cc1,i
CCCCNC(=O)Cn1cnc2c1c(=O)n(C)c(=O)n2C,i
O=C(O)c1ccc2c(c1)C(=O)/C(=C\c1ccco1)C2=O,71.0%*
Cc1nc2ccccc2c(=O)n1CC(=O)NCc1ccccc1,i
Cc1nc2c(c(=O)n1C)CCN(Cc1cn[nH]c1-c1ccccc1)CC2,i
O=[N+]([O-])c1cccc(-c2noc([C@@H]3C[C@@H](O)CN3Cc3ccccc3)n2)c1,i
Cc1ccccc1CN1C(=O)CSc2ccc(C(=O)NC3CC3)cc21,i
SMILES,ST2 IL33 inh
Cc1cc2c(cc1C)C(c1cccc(Cl)c1Cl)CC(=O)N2 (stereo not drawn),i
O=C1N=c2ccc(F)cc2=C1c1sc(Nc2ccc(F)cc2)nc1O,48.0%*
Cc1c(N=Cc2ccc(Cl)o2)c(=O)n(-c2ccccc2)n1C,i
CN1C[C@@H](NC(=O)Nc2ccccc2)C[C@H]1c1nc(-c2ccc(F)cc2)no1,i
Cc1onc(-c2ccccc2)c1C(=O)Nc1ccccc1F,i
COc1ccc(O)c(C2=Nc3ccccc3N=C(c3ccc(F)cc3)C2)c1,32.0%*
Cc1ccc(C(=O)Nc2nnc(CCS(=O)(=O)c3ccc(Cl)cc3)s2)cc1,i
COc1ccc(N/C=C(\C#N)c2nc(-c3cc4cc([N+](=O)[O-])ccc4oc3=O)cs2)c(OC)c1,i
Cn1c(=O)c2c(SCc3ccc(F)cc3)nc(-c3ccc(F)cc3)nc2n(C)c1=O,i
COc1ccc2[nH]c(C(=O)N3CCCN(C)C4(CCN(C)CC4)C3)cc2c1,i
NC(=O)CCc1c[nH]c2ccccc12,i
COc1c(Cl)c(Cl)nc(Cl)c1C(=O)O,i
Cc1ccc(CSC2=NCCN2C(=O)c2cccc(F)c2)cc1,i
COC(=O)C1C(=O)C2=C(CC1C)NC(C)=C(C(=O)OC1CCCCCC1)C2c1cccc(O)c1 (stereo not drawn),i
CCCCc1cc(C[C@H]2CNCC[C@H]2CC(=O)N2CCc3cc(OC)c(OC)cc3C2)no1,i
Cc1cccc(OCCCN2CCCC2)c1,i
COc1ccc(Nc2c(-c3ccccn3)nc3ccc(Br)cn23)cc1,i
O=C(NCCN1CCCC1)C1CC(=O)N(C2CCCCCC2)C1 (stereo not drawn),i
CCc1nc(NCCN(CC)CC)c(C#N)c2c1CCCC2,i
C=C1C(=O)OC[C@@H]1C/C=C(\C)CC1CC(C)C(=O)O1 (stereo partly drawn),i
Cc1cc(Cl)ccc1N(CC(=O)NC(C)(C)C)S(C)(=O)=O,i
COc1ccc(C2CC(c3ccc(Br)cc3)=NN2S(=O)(=O)c2ccccc2)cc1 (stereo not drawn),34.0%*
COc1ccc(-c2cc(C(F)(F)F)nc(NCc3cccs3)n2)cc1,i
Cc1cccc(C)c1NC(=O)C(C)N1C(=O)c2ccccc2C1=O (stereo not drawn),i
Cc1cc([N+](=O)[O-])c(C)cc1-c1ccc(/C=C(\C#N)c2nc3ccccc3[nH]2)o1,38.0%*
Cc1ccc(C)c(N2CCN(Cc3cc4c(cc3[N+](=O)[O-])OCO4)CC2)c1,32.0%*
